Experimental data reported in the supplement of paper PMC10849652.
Of roughly 7,900 targets only a part is listed; those with a hit were picked by preference. About 0.6% of all pairs of compound and target were hits.

Columns and labels:
Assay in all cases: log2 fold change, soluble protein after heating vs DMSO (PISA); higher = thermal stabilisation; K562 cells, 10 uM, 30 min; active = over 0.2 and 3.5 SD of the protein, either way, in both replicates (recomputed)
[1] = compound: CC1=C(C=C(C=C1)NC(=O)C2=CC(=CC=C2)C(C)(C)C#N)NC3=CC4=C(C=C3)N=CN(C4=O)C
In short: (§1)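 K562 cells at 2×10^6 cells/mL were given 10 μM compound for 30 min. Aliquots then went through 3 min of heating across 48°C-58°C, were pooled, and were extracted in PBS with 0.5% NP-40 at 4°C, and the supernatant after 21,000xg for 90 min was quantified by TMTpro 16plex LC-MS/MS with channel sums equalised. Thermal stability relative to control samples, from duplicates, is given as log2 fold change.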

[2] = compound: CC1=C(C=C(C=C1)NC(=O)C2=CC(=CC=C2)N(C)C)NC(=O)C3=CC=C(C=C3)O
In short: as §1

[3] = compound: CC1=CC=C(C=C1)SC2=C3C=C(SC3=CN=C2)C(=O)N
In short: as §1

[4] = compound: CC1=NC(=CC=C1)C2=C(N=C(N2)C(C)(C)C)C3=CC4=NC=CN=C4C=C3
In short: as §1

Nexturastat A = compound: CCCCN(Cc1ccc(C(=O)NO)cc1)C(=O)Nc1ccccc1 [Nexturastat A]
In short: as §1

vemurafenib = compound: CCCS(=O)(=O)Nc1ccc(F)c(C(=O)c2c[nH]c3ncc(-c4ccc(Cl)cc4)cc23)c1F [vemurafenib]
In short: as §1

[5] = compound: CCCS(=O)(=O)Nc1ccc(F)c(C(=O)c2c[nH]c3ncc(Cl)cc23)c1F
In short: as §1

[6] = compound: CCCc1cc(C)[nH]c(=O)c1CNC(=O)c1cc(-c2ccnc(N3CCN(C)CC3)c2)cc2c1cnn2C(C)C
In short: as §1

givinostat = compound: CCN(CC)Cc1ccc2cc(COC(=O)Nc3ccc(C(=O)NO)cc3)ccc2c1 [givinostat]
In short: as §1

barasertib = compound: CCN(CCCOc1ccc2c(Nc3cc(CC(=O)Nc4cccc(F)c4)[nH]n3)ncnc2c1)CCOP(=O)(O)O [barasertib]
In short: as §1

[7] = compound: CC[C@@H]1C(=O)N(C)c2cnc(Nc3ccc(C(=O)NC4CCN(C)CC4)cc3OC)nc2N1C1CCCC1
In short: as §1

volasertib = compound: CC[C@@H]1C(=O)N(C)c2cnc(Nc3ccc(C(=O)N[C@H]4CC[C@H](N5CCN(CC6CC6)CC5)CC4)cc3OC)nc2N1C(C)C [volasertib]
In short: as §1

[8] = compound: CC[C@H](C)N1C=C(C2=C(C=C(C=C21)C3=CN=C(C=C3)N4CCNCC4)C(=O)NCC5=C(C=C(NC5=O)C)C)C
In short: as §1

epoxomicin = compound: CC[C@H](C)[C@@H](C(=O)N[C@@H]([C@@H](C)O)C(=O)N[C@@H](CC(C)C)C(=O)[C@]1(CO1)C)NC(=O)[C@H]([C@@H](C)CC)N(C)C(=O)C [epoxomicin]
In short: as §1

[9] = compound: CCn1c(C(=O)N(C2CC2)C2CC2)cc2c3c(ncn3C)c(Nc3cc(C)n(C)n3)nc21
In short: as §1

[10] = compound: CCn1cc(-c2ccnc3[nH]c(-c4cccc(CN(C)C)c4)cc23)c(-c2ccc(NC(=O)N(C)C)cc2)n1
In short: as §1

[11] = compound: CN(C)CC(=O)Nc1ccc2[nH]c(=O)c3ccccc3c2c1
In short: as §1

rosiglitazone = compound: CN(CCOC1=CC=C(C=C1)C[C@H]2C(=O)NC(=O)S2)C3=CC=CC=N3 (racemic) [rosiglitazone]
In short: as §1

[12] = compound: CN1C2=C(C3=C1C(=O)N(N=C3)CC4=CC(=CC=C4)N)SC(=C2)S(=O)C
In short: as §1

[13] = compound: CN1CCC(CNc2ccc3ncc(-c4cccc(OC(F)(F)F)c4)n3n2)CC1
In short: as §1

Measured: log2 fold change

PPP1R14A (UniProt Q96A00)
Sequence of UniProt Q96A00 (Q96A00 whole entry, looked up): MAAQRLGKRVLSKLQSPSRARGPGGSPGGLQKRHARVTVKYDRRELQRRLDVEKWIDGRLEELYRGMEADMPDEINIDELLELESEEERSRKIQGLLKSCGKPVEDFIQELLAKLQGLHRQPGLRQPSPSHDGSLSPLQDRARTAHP
inactive: [1] -0.002 | [2] -0.04 | [3] 0.004 | [4] 0.051 | Nexturastat A -0.006 | vemurafenib -0.005 | [5] -0.054 | [6] 0.062 | givinostat -0.004 | barasertib 0.013 | [7] 0.002 | volasertib 0.051 | [8] 0 | epoxomicin 0.058 | [9] -0.023 | [10] -0.067 | [11] -0.04 | rosiglitazone 0.016 | [12] -0.027 | [13] -0.091

PECAM1 (UniProt P16284)
inactive: [1] -0.092 | [2] -0.019 | [3] -0.013 | [4] -0.113 | Nexturastat A 0.068 | vemurafenib -0.049 | [5] 0.004 | [6] -0.015 | givinostat 0.01 | barasertib 0.028 | [7] 0.116 | volasertib 0.061 | [8] -0.019 | epoxomicin -0.027 | [9] 0.022 | [10] -0.106 | [11] 0.027 | rosiglitazone 0.014 | [12] -0.067 | [13] 0.168

POLR1A (UniProt O95602)
inactive: [1] -0.082 | [2] -0.019 | [3] -0.198 | [4] -0.185 | vemurafenib 0.052 | [5] 0.062 | [6] 0.321 | givinostat 0.083 | barasertib 0.016 | [7] 0.059 | volasertib 0.071 | [8] -0.26 | epoxomicin -0.037 | [9] 0.063 | [10] -0.066 | [11] -0.086 | rosiglitazone 0.015 | [12] 0.056 | [13] 0.054
active: Nexturastat A 0.489

PPOX (UniProt P50336)
inactive: [1] 0.402 | [2] -0.014 | [3] 0.043 | [4] 0.099 | Nexturastat A -0.232 | vemurafenib 0.065 | [5] 0.046 | [6] 0.184 | givinostat -0.063 | barasertib 0 | [7] -0.134 | volasertib -0.023 | [8] -0.017 | epoxomicin -0.002 | [9] 0.109 | [10] -0.052 | [11] 0.008 | rosiglitazone 0.127 | [12] -0.164
active: [13] -0.583

PELP1 (UniProt Q8IZL8)
inactive: [1] -0.048 | [2] 0.044 | [3] 0.034 | [4] -0.02 | Nexturastat A 0.15 | vemurafenib -0.01 | [5] -0.038 | [6] -0.006 | givinostat 0.039 | barasertib -0.085 | [7] 0.056 | volasertib 0.017 | [8] -0.002 | epoxomicin -0.004 | [9] -0.01 | [10] 0.047 | [11] -0.009 | rosiglitazone 0.017 | [12] 0.006 | [13] 0.021

PNPLA2 (UniProt Q96AD5)
inactive: [1] 0.009 | [2] -0.017 | [3] -0.003 | [4] 0.008 | Nexturastat A -0.021 | vemurafenib -0.017 | [5] 0.053 | [6] 0.026 | givinostat 0.036 | barasertib -0.092 | [7] 0.11 | volasertib 0.126 | [8] 0.015 | epoxomicin -0.041 | [9] 0.013 | [10] 0.156 | [11] -0.044 | rosiglitazone -0.155 | [12] -0.025 | [13] -0.068

PTPN23 (UniProt Q9H3S7)
Sequence of UniProt Q9H3S7 (Q9H3S7 whole entry, looked up): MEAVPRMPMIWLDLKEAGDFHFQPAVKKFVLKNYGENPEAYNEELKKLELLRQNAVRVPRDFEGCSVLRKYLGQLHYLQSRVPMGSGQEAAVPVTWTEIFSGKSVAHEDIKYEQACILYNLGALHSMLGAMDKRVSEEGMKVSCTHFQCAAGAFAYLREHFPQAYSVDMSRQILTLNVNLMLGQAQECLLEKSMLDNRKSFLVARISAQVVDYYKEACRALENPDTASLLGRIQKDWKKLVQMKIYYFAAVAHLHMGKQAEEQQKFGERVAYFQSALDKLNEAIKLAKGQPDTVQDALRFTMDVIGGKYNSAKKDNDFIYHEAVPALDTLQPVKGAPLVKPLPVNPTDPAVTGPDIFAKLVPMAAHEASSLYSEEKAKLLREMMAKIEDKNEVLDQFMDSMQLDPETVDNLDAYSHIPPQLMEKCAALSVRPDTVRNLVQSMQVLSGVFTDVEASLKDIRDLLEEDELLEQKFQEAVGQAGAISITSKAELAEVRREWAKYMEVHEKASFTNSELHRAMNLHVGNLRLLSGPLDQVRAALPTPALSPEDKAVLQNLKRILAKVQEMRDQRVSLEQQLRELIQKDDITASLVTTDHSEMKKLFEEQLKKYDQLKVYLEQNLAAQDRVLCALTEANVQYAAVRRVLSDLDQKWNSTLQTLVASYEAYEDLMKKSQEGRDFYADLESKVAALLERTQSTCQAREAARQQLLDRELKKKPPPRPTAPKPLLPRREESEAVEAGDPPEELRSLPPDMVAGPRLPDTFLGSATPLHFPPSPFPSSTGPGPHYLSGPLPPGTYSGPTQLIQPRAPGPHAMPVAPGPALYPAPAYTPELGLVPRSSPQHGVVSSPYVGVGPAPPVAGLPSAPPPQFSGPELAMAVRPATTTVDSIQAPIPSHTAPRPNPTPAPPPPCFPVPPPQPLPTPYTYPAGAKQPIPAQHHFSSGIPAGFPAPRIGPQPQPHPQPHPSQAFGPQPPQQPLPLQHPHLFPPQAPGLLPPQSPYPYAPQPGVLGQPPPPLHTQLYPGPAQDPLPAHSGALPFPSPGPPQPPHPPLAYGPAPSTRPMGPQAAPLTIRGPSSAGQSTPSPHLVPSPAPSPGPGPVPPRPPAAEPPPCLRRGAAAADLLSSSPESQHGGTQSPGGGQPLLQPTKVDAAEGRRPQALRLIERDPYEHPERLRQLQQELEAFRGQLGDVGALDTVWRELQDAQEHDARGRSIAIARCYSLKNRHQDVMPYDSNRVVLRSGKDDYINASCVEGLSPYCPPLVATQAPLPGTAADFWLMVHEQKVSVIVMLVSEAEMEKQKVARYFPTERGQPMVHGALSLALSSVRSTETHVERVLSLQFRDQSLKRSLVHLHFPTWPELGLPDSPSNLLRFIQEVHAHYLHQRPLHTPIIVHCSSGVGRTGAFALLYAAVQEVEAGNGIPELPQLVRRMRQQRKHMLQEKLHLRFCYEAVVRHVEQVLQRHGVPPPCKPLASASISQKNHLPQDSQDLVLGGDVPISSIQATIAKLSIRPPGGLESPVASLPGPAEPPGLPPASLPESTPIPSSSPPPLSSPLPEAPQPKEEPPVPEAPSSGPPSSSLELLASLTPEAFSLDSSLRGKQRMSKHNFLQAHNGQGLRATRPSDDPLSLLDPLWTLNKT
active: volasertib -0.453
inactive: [1] -0.062 | [2] -0.049 | [3] -0.009 | [4] 0.002 | Nexturastat A -0.015 | vemurafenib 0.025 | [5] 0.051 | [6] 0.088 | givinostat 0.107 | barasertib 0.047 | [7] -0.163 | [8] 0.019 | epoxomicin 0.013 | [9] -0.024 | [10] -0.006 | [11] 0.073 | rosiglitazone 0.017 | [12] 0.016 | [13] -0.106

PRPF4B (UniProt Q13523)
inactive: [1] -0.024 | [2] 0.018 | [3] -0.079 | [4] -0.082 | Nexturastat A 0.158 | vemurafenib 0.052 | [5] 0.03 | [6] -0.098 | givinostat 0.082 | barasertib -0.05 | [7] 0.025 | volasertib -0.17 | [8] 0.027 | epoxomicin -0.174 | [9] -0.005 | [10] 0.104 | [11] -0.049 | rosiglitazone 0.011 | [12] 0.081 | [13] 0.019

PFDN1 (UniProt O60925)
Sequence of UniProt O60925 (O60925 whole entry, looked up): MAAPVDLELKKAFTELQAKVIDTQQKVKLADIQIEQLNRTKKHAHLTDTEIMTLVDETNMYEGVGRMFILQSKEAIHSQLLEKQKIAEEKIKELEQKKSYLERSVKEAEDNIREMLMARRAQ
inactive: [1] 0.039 | [2] -0.131 | [3] 0.089 | [4] 0.041 | Nexturastat A -0.071 | vemurafenib 0.172 | [5] -0.019 | [6] -0.016 | givinostat 0.004 | barasertib 0.002 | [7] 0.044 | volasertib -0.009 | [8] -0.004 | epoxomicin 0.183 | [9] 0.02 | [10] -0.019 | [11] 0 | rosiglitazone 0.003 | [12] -0.119 | [13] 0.113

PYGL (UniProt P06737)
Sequence of UniProt P06737 (P06737 whole entry, looked up): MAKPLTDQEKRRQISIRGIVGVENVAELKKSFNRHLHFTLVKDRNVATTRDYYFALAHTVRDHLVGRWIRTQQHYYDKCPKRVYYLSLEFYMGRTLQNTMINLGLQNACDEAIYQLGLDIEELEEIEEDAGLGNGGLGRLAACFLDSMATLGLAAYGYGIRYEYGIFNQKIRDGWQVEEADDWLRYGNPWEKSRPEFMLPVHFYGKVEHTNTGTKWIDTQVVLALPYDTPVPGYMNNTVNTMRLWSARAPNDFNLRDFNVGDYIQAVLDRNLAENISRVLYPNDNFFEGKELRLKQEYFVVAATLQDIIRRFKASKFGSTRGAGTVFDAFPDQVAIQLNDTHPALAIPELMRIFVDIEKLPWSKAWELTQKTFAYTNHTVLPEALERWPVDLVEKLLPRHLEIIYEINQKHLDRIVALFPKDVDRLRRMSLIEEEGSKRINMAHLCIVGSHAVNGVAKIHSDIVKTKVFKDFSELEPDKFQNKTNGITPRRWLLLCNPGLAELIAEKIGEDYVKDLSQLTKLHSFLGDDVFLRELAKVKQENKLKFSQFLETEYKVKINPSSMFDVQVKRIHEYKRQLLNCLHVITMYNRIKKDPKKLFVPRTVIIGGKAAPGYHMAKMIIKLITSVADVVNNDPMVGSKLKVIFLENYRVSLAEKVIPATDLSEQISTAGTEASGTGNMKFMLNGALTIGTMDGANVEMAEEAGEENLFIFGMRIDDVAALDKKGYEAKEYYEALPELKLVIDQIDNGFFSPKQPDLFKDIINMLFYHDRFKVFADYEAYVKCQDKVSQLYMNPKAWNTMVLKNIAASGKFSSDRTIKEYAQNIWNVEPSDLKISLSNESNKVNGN
inactive: [1] -0.105 | [2] 0.011 | [3] 0.011 | [4] 0.006 | Nexturastat A -0.018 | vemurafenib -0.009 | [5] 0.003 | [6] -0.015 | givinostat 0.012 | barasertib -0.01 | [7] -0.091 | [8] 0.008 | epoxomicin -0.02 | [9] -0.081 | [10] 0.016 | [11] -0.001 | rosiglitazone 0.018 | [12] -0.006 | [13] 0.029
active: volasertib -0.262

PCYT1B (UniProt Q9Y5K3)
active: volasertib -0.315
inactive: [1] 0.007 | [2] 0.022 | [3] 0.011 | [4] 0.034 | Nexturastat A -0.06 | vemurafenib 0.022 | [5] 0.049 | [6] -0.031 | givinostat 0.038 | barasertib 0.048 | [7] -0.105 | [8] 0.08 | epoxomicin 0.001 | [9] -0.033 | [10] 0 | [11] 0.012 | rosiglitazone 0.041 | [12] -0.007 | [13] 0.035

PSMC1 (UniProt P62191)
Sequence of UniProt P62191 (P62191 whole entry, looked up): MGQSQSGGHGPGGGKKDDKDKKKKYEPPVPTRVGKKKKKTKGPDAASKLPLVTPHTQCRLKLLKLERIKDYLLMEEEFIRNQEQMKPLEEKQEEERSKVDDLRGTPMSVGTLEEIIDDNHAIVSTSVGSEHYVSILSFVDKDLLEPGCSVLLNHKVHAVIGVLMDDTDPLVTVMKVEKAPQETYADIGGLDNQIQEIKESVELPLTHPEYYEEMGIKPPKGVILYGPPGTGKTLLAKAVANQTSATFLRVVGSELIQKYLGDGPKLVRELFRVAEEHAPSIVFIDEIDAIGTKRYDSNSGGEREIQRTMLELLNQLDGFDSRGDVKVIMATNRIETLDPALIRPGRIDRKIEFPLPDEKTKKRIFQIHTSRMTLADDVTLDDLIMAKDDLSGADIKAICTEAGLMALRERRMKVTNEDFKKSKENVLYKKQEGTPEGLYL
active: epoxomicin -0.342
inactive: [1] 0.024 | [2] 0.033 | [3] -0.038 | [4] -0.069 | Nexturastat A 0.026 | vemurafenib -0.064 | [5] -0.06 | [6] -0.012 | givinostat -0.073 | barasertib -0.073 | [7] 0.038 | volasertib 0.129 | [8] -0.015 | [9] 0.042 | [10] 0.092 | [11] -0.003 | rosiglitazone -0.038 | [12] 0.031 | [13] 0.051

PRUNE1 (UniProt Q86TP1)
Sequence of UniProt Q86TP1 (Q86TP1 whole entry, looked up): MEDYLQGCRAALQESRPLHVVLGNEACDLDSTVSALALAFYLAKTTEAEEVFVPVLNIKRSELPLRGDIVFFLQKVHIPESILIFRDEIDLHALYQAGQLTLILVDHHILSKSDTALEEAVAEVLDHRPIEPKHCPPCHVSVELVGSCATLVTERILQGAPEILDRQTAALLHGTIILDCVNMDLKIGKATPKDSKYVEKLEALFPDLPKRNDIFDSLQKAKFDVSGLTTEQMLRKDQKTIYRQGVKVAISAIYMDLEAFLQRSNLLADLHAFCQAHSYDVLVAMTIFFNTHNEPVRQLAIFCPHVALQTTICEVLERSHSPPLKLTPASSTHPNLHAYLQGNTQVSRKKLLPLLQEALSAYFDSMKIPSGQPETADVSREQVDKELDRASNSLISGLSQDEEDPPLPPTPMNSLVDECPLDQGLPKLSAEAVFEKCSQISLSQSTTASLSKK
active: volasertib -0.417
inactive: [1] 0.056 | [2] -0.014 | [3] -0.005 | [4] -0.028 | Nexturastat A 0.161 | vemurafenib 0.129 | [5] 0.036 | [6] 0.022 | givinostat 0.056 | barasertib 0.105 | [7] -0.083 | [8] 0.067 | epoxomicin 0.012 | [9] -0.035 | [10] -0.024 | [11] -0.018 | rosiglitazone 0.04 | [12] -0.079 | [13] -0.089

PMM2 (UniProt O15305)
Sequence of UniProt O15305 (O15305 whole entry, looked up): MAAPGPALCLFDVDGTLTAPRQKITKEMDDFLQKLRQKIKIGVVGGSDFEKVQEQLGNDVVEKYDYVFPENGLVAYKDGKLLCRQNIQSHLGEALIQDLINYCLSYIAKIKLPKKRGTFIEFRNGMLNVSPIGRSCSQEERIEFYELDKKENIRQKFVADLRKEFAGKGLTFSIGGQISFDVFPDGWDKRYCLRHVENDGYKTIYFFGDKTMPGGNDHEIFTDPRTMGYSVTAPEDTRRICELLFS
inactive: [1] -0.102 | [2] 0.021 | [3] -0.014 | [4] -0.009 | Nexturastat A -0.124 | vemurafenib -0.04 | [5] -0.009 | [6] -0.055 | givinostat 0.015 | barasertib 0.003 | [7] -0.03 | volasertib -0.021 | [8] 0.026 | epoxomicin -0.021 | [9] -0.003 | [10] -0.002 | [11] -0.049 | rosiglitazone 0.037 | [12] -0.076 | [13] -0.049

PITRM1 isoform 2 (UniProt Q5JRX3)
Sequence of UniProt Q5JRX3 (Q5JRX3 whole entry, looked up): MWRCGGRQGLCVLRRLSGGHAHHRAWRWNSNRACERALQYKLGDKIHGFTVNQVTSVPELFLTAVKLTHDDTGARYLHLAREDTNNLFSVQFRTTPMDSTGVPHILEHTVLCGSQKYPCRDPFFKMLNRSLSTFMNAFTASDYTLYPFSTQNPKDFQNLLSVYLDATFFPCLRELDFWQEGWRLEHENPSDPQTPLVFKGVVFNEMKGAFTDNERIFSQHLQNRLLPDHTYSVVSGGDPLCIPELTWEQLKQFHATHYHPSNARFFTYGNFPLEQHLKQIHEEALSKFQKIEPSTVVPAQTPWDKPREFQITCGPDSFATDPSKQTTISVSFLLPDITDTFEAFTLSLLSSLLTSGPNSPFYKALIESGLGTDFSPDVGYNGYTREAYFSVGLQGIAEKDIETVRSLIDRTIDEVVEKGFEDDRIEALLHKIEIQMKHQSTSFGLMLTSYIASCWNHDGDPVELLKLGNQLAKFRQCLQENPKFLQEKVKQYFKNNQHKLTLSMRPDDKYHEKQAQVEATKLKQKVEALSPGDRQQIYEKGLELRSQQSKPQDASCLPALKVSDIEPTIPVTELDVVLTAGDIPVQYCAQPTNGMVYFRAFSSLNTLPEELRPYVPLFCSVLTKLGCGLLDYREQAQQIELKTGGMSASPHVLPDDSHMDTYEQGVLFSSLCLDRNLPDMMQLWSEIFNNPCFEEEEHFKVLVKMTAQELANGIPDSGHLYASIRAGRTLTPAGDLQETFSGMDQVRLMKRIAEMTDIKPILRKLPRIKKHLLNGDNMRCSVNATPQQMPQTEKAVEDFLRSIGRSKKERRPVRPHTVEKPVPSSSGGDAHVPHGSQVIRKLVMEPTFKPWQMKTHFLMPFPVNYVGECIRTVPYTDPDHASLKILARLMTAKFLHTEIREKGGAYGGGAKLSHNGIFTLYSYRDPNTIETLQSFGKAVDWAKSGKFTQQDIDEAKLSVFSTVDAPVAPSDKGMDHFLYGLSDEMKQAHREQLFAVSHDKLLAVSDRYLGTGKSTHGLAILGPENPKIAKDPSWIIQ
active: volasertib 0.489
inactive: [1] 0.21 | [2] -0.064 | [3] 0.047 | [4] 0.073 | Nexturastat A -0.152 | vemurafenib 0.002 | [5] -0.002 | [6] 0.018 | givinostat -0.047 | barasertib -0.03 | [7] 0.048 | [8] 0.166 | epoxomicin -0.029 | [9] 0.074 | [10] -0.084 | [11] 0.023 | rosiglitazone 0.03 | [12] -0.124 | [13] -0.189

PSMD5 (UniProt Q16401)
inactive: [1] -0.009 | [2] -0.001 | [3] 0.023 | [4] 0.027 | Nexturastat A -0.01 | vemurafenib 0.015 | [5] 0.047 | [6] 0.003 | givinostat -0.007 | barasertib 0.027 | [7] -0.112 | [8] 0.013 | epoxomicin 0.027 | [9] 0 | [10] -0.026 | [11] -0.011 | rosiglitazone 0.012 | [12] -0.043 | [13] -0.038
active: volasertib -0.225
